The panel holds about 79,000 compounds, 15% with a hit somewhere; the sample as a whole holds those more often. Activity calls are given as the source filed them. Rule as the data show it: active = growth inhibition above about 70%; inactive = the rest.
Assay: NCI Yeast Anticancer Drug Screen. Data for the sgs1 mgt1 strain (AID 161);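 also: 0% = growth of cultures given vehicle only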
Conditions: S. cerevisiae sgs1 mgt1 strain, active compounds read high
Protocol: Growth inhibition of yeast strains with defined genetic alterations is measured as a screen for potential anti-cancer activity. Selected strains with alterations in DNA damage repair or cell cycle control were exposed to compounds and growth inhibition was measured relative to vehicle treated controls. The strain used in this assay is sgs1 mgt1

[1] = at 5.0 µM (retest, dose inferred, filed as 0.5)
[2] = at 50.0 µM (retest, dose inferred, filed as 5.0)

SMILES: O=P(C(=S)Nc1c(Cl)cccc1Cl)(c1ccccc1)c1ccccc1
- growth inhibition [1]: -6% (inactive)
- growth inhibition [2]: 95% (active)
- growth inhibition (at 50.0 µM): 88.3% (active)

SMILES: CNC(=S)N/N=C(/C)CCC/C(C)=N/NC(=S)NC
- growth inhibition [1]: 48% (inactive)
- growth inhibition [2]: 53% (inactive)
- growth inhibition (at 50.0 µM): 66.5% (inactive)

SMILES: O=S(=O)(c1ccccc1)N1CN2CN(C1)CN(S(=O)(=O)c1ccccc1)C2
- growth inhibition [1]: -11% (inactive)
- growth inhibition [2]: 4% (inactive)
- growth inhibition (at 50.0 µM): -5.55% (inactive)

SMILES: CC(C)CCC[C@@H](C)[C@H]1CC[C@H]2[C@@H]3CC[C@H]4C[C@H](N)CC[C@]4(C)[C@H]3CC[C@]12C
- growth inhibition [1]: -9% (inactive)
- growth inhibition [2]: 53% (inactive)
- growth inhibition (at 50.0 µM): -1.6% (inactive)

SMILES: O=[N+]([O-])c1cc[n+]([O-])c(Cl)c1
- growth inhibition [1]: 1% (inactive)
- growth inhibition [2]: 99% (active)
- growth inhibition (at 50.0 µM): 99.8% (active)

SMILES: CN(C)CCNc1ccc2ncn3c4ccc(O)cc4c(=O)c1c23
- growth inhibition [1]: 13% (inactive)
- growth inhibition [2]: 7% (inactive)
- growth inhibition (at 50.0 µM): -10.6% (inactive)

SMILES: CNCC(C)CNC
- growth inhibition [1]: 2% (inactive)
- growth inhibition [2]: 25% (inactive)
- growth inhibition (at 50.0 µM): 23.3% (inactive)

SMILES: Cc1cccc2c(NCCCN(C)C)c3c([N+](=O)[O-])ccc(C)c3nc12
- growth inhibition [1]: 12% (inactive)
- growth inhibition [2]: 46% (inactive)
- growth inhibition (at 50.0 µM): 96.8% (active)

SMILES: CCCCCCCCCCCCCCCCCCNC(=S)/N=C/c1c(O)c2ccccc2[nH]c1=O
- growth inhibition [1]: 4% (inactive)
- growth inhibition [2]: 26% (inactive)
- growth inhibition (at 50.0 µM): 86.5% (active)

SMILES: C/C(=N\Sc1ccccc1)c1ccccc1O
- growth inhibition [1]: -63% (inactive)
- growth inhibition [2]: 49% (inactive)
- growth inhibition (at 50.0 µM): 33.5% (inactive)

SMILES: O=C(O)CNC(c1ccccc1)(c1ccccc1)c1ccccc1
- growth inhibition [1]: 2% (inactive)
- growth inhibition [2]: 98% (active)
- growth inhibition (at 50.0 µM): 90.8% (active)

SMILES: Cc1cccc(C)c1NC(=O)C(C#N)C1=C(Cl)C(=O)c2ccccc2C1=O (configuration not stated)
- growth inhibition [1]: 99% (active)
- growth inhibition [2]: 99% (active)
- growth inhibition (at 50.0 µM): 93.7% (active)

SMILES: O=C(CCCN1CCC(Nc2ccc(F)cc2)(c2nnnn2C2CCCCC2)CC1)c1ccc(F)cc1
- growth inhibition [1]: -4% (inactive)
- growth inhibition [2]: 31% (inactive)
- growth inhibition (at 50.0 µM): 50.3% (inactive)

SMILES: O=C1Nc2ccc(Br)cc2C1=Nc1ccc(Cl)cc1
- growth inhibition [1]: 8% (inactive)
- growth inhibition [2]: 71% (active)
- growth inhibition (at 50.0 µM): 53.4% (inactive)

— PubChem BioAssay (NCI)
